Measured values taken from PubChem BioAssay AID1117319 (Southern Research Institute, 2015).
“And” between values parts separate entries of the source, which are not always exact repeats. Identical values can stand only once. About 1,500 (0.58%) of roughly 260,000 compounds were called active. Not shown: some 5% with an inconclusive outcome.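 Rule for the calls: active = inhibition above a set limit at one or more doses, reproduced on every date tested; inconclusive = results disagree between test dates, or hit never tested in dose response; inactive = the rest.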 A selection follows. Potency and affinity values are given separately.

These compounds were tested against Virion infectivity factor (Human immunodeficiency virus type 1 group M subtype B (isolate BH10)) + Virion infectivity factor (Human immunodeficiency virus type 1 group M subtype B (isolate BRU/LAI)) + Virion infectivity factor (Human immunodeficiency virus type 1 group M subtype B (isolate PCV12)) + Virion infectivity factor (Human immunodeficiency virus type 1 group M subtype B (isolate HXB2)) + DNA dC->dU-editing enzyme APOBEC-3G (Homo sapiens) (UniProt P69720+P69721+P69722+P69723+Q9HC16) (assay: inhibitors of Vif binding to APOBEC3G peptide, primary screen, biochemical, TR-FRET, GST-Vif 1-94, biotin-A3G peptide, dose response retest (AID 1117319;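 note: Vif residues 1-94 fused to GST binding biotinylated APOBEC3G peptide 110-148; 0% = full assay without inhibitor and 100% = GST in place of GST-Vif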)). Settings: stronger effect = higher value.

inhibition, inactive:
CC(=O)Nc1cccc(N(C)C)c1 6.55%
Cc1cc(NS(C)(=O)=O)c(=O)n(Cc2cccc(C(F)(F)F)c2)c1 0.67%
CSCC(=O)N1CCCC(CNC(=O)c2ccccc2Cl)C1 (centres undefined) -7.52%
COc1ccc(OCCSc2ncccn2)cc1 -7.11%
COC(=O)c1nc(NC(=O)c2ccc(Br)cc2)n[nH]1 23.4%
CCOc1ccc(N(C)S(=O)(=O)c2ccc3[nH]cc(C(=O)NCCOC)c(=O)c3c2)cc1 0.42%
COc1ccc(-c2c(-c3ccc(O)cc3O)n[nH]c2C)cc1OC 6.2%
CCOc1cccc(C2C(C(=O)c3ccc(C)o3)=C(O)C(=O)N2c2nccs2)c1 (centres undefined) -6.71%
O=C(N/N=C/c1ccc(OC(=O)c2ccccc2)c([N+](=O)[O-])c1)c1ccc(O)cc1 2.33%
CCOC(=O)N=Nc1c2ccccc2c2nc3no[nH]c3nc12 8.41%
Cc1ccc2cc(CN(C(=O)c3ccco3)c3cccc(C)c3C)c(=O)[nH]c2c1 -8.5%
C#Cc1ccc([C@@H]2C=C(C(=O)OCC=C)O[C@H](OCc3ccc(CO)cc3)C2)cc1 6.58%
COc1ccc(/C=C(\C#N)C(=O)Nc2ccc3[nH]c(=O)[nH]c3c2)cc1 11.7%
N#C/C(=C\c1ccc(-c2ccc(C(=O)O)cc2)o1)C(=O)Nc1ccc(F)cc1 15.6%
CCOCCCNC(=O)/C(C#N)=C/c1ccc([N+](=O)[O-])o1 26.7%
COc1ccc(NC(=O)c2ccc(Br)o2)cc1 6.22%
COc1ccc(NC(=O)/C(C#N)=C/c2ccc3c(c2)n(C)c(=O)n3C)cc1 1.72%
N#C/C(=C/c1ccc(F)cc1)C(N)=S -0.15%
N#C/C(=C/c1ccc(Br)o1)C(N)=O 10.3%
Cc1ccc(NC(=O)/C(C#N)=C/c2ccc(Sc3nc(C)cc(C)n3)o2)cc1 -1.36%
CC(=O)OC12CC3CC(C1)C(=NO)C(C3)C2 -2.41%
COc1ccc(Cn2cnc3c(NS(C)(=O)=O)c(C)c(C)cc32)cc1 -0.98%
Cc1ccc(-c2nc(CS(=O)CC(=O)NCCN3CCCCCC3)c(C)o2)cc1 (centres undefined) -1.41%
COc1ccc(-n2c(SCC(=O)Nc3ccc(C(=O)O)cc3)nnc2-c2ccccc2)cc1OC 4.7%
O=C(N/N=C/c1cc(Br)c(O)c(Br)c1)c1cccnc1 -0.54%
Cc1cc(C)cc(NC(=O)c2ccc(NC(=O)C3C4CC5OC(=O)C3C5C4)cc2)c1 (centres undefined) -3.35%
CCn1c(C)nnc1SCC(=O)Nc1cccc(C(F)(F)F)c1 -2.71%
CN(C(=O)c1ccc(C#N)cc1)c1nnc(-c2ccccn2)s1 -7.43%
CCc1ccc2nc3c(c(C(=O)O)c2c1)CCC3 23.1%
Cc1ccc2nc3c(c(C(=O)O)c2c1)CCC3 32.8%
Cc1c(C(=O)O)sc(=S)n1CCOc1ccccc1 5.91%
O=C(CCN1CCN(S(=O)(=O)c2ccc(Cl)cc2)CC1)Nc1ccc(F)cc1 1.22%
COc1cccc(C=Nc2ccccc2C#N)c1O 14.7%
Cc1cc(O)c(C(C)C)cc1N=Cc1ccccc1[N+](=O)[O-] -2.95%
Cc1cc(O)c(C(C)C)cc1N=Cc1ccccc1O -2.17%
Cc1cc(O)c(C(C)C)cc1N=Cc1ccc(N(C)C)cc1 12.6%
O=C(CC(O)(c1ccccc1)c1ccccc1)Nc1ccccn1 -5.64%
O=C1Nc2ccccc2C(=O)C1(Cl)Cc1ccccc1 (centres undefined) 2.05%
Cc1ccc(OCC(=O)OCc2nc3scc(-c4ccccc4)c3c(=O)[nH]2)cc1C -11.5%
Cn1c(=O)c2c(nc(SCc3nn[nH]n3)n2Cc2ccccc2F)n(C)c1=O 26.4%
Cn1c(=O)c2c(nc(SCCCC#N)n2Cc2ccccc2F)n(C)c1=O 5.84%
COc1ccccc1-n1cnc2cc(NCc3ccccc3O)ccc21 5.69%
Cc1ccccc1-n1cnc2cc(NCc3cccs3)ccc21 4.79%
COc1ccc(CC(=O)Nc2ccc(S(=O)(=O)Nc3cc(C)nc(C)n3)cc2)cc1OC -3.26%
CC(C)c1ccc(CCNC(=O)CCNC(=O)c2ccc(Br)cc2)cc1 -4.69%
COc1cccc(C=NCC(C)N=Cc2cccc(OC)c2O)c1O (centres undefined) 1.39%
Oc1ccccc1C=NCC(O)c1ccccc1 (centres undefined) 22%
Oc1c(Br)cc(Br)cc1C=NCc1ccccc1 -9.44%
Oc1cccc(C=NCc2ccccc2)c1 -4.5%
COC(=O)c1ccc(C2C(Oc3ccccc3)C(=O)N2CCc2ccc(F)cc2)cc1 (centres undefined) -5.73%
C=CCN(C(=O)CCS(=O)(=O)c1cccc2nsnc12)c1ccccc1 -10%
Cc1ccc(NC(=O)CN2C(=O)NC(C)(c3ccc(Cl)cc3)C2=O)cc1S(=O)(=O)N1CCOCC1 (centres undefined) 19.2%
CC(=O)c1ccc(S(=O)(=O)Nc2ccc(C(=O)NCC(c3cccs3)N3CCOCC3)cc2)cc1 (centres undefined) 3.75%
CC1(C)Cc2cccc(OCC(=O)N3CCN(c4ccccc4F)CC3)c2O1 -1.24%
CN(c1ccccc1)c1nc(-n2ccnc2)nc(-n2ccnc2)n1 -3.98%
c1ccc(N(c2ccccc2)c2nc(-n3ccnc3)nc(-n3ccnc3)n2)cc1 -4.38% and -2.66%
O=C(NCCC1=CCCCC1)c1ccc2c(=O)n3c(nc2c1)CCCCC3 -3.44%
Cc1cc(C)nc(N2CCCC(C(=O)NCc3ccc4c(c3)OCO4)C2)n1 (centres undefined) -5.32%
COc1cc(C)c(NC(=O)COc2cccc3c2OC(C)(C)C3)cc1OC -1.98%
[O-][n+]1onc2c3ccnnc3ccc21 0.24%
Cc1cc2c(ccc3c2no[n+]3[O-])nn1 7.27%
CCOc1ccc(CCNC(=O)c2cccc(S(=O)(=O)N3CCCCC3)c2)cc1OCC -3.3%
O=C(Cn1c(=S)[nH]c2ncccc2c1=O)NCCc1ccccc1 -0.88%
O=C(NCCCN1CCOCC1)c1ccc2c(=O)n(Cc3ccccc3)c(=S)[nH]c2c1 -10.2%
CCOC(=O)C1=C(Cc2ccc(OC)cc2)C(=O)c2ccccc2C1=O 24.3%
CCOC(=O)C1=C(O)c2ccccc2C(=O)/C1=C\c1ccc(CC)cc1 31.5%
CCN(CC)/C(=N\S(=O)(=O)c1ccc(F)cc1)c1ccccc1 3.32%
COCCNC(=S)N1CCCN(c2nc3cc(C)ccc3cc2C#N)CC1 3.12%
Cc1ccc(S(=O)(=O)N(Cc2ccccc2)c2ccccc2C(=O)NCc2cccnc2)cc1 1.8%
O=c1[nH]nc(CNc2ccc(C(F)(F)F)cc2)c2ccccc12 -3.84%
COc1ccc(NCc2n[nH]c(=O)c3ccccc23)cc1 4.49%
CC(NC(=O)COC(=O)c1cc(S(=O)(=O)N2CCOCC2)ccc1F)c1ccccc1 (centres undefined) 4.22%
Cc1ccc(S(=O)(=O)Nc2cccc(C(=O)N3CCC(C(N)=O)CC3)c2)cc1 -11.3%
O=C(CSc1nc2ccccc2c(=O)n1-c1ccccc1Cl)Nc1cccc(S(=O)(=O)N2CCOCC2)c1 12.8%
Cc1cc(C)nc(NS(=O)(=O)c2ccc(NC(=O)c3cc(=O)c4ccccc4o3)cc2)n1 -13.1%
Cc1ccc(C(=O)NC(=S)NNC(=O)COc2ccc([N+](=O)[O-])cc2)cc1 -1.27%
Cc1cc(C=C2C(=O)c3ccccc3C2=O)c(C)n1-c1cccc(C(=O)O)c1 24.6%
Cc1cc(/C=C2/NC(=O)N(c3ccccc3)C2=O)c(C)n1-c1cccnc1 5.85%
Cc1cccc(N2C(=O)CC(N3CCN(c4ccccc4)CC3)C2=O)c1 (centres undefined) 6.83%
Cc1ccccc1N=C1NC(=O)CS1 -1.84%
Cc1ccc(N=C2NC(=O)CS2)cc1 32.9%
CCOC(=O)C(NC(=O)c1cccc(Cl)c1)(Nc1sc2c(c1C(N)=O)CCC2)C(F)(F)F (centres undefined) 30.9%
Nc1nc2nc(-c3ccc(F)cc3)cc(C(F)(F)F)n2n1 12.1%
COc1ccc(NS(=O)(=O)c2cccc(C(=O)NNC(=O)c3ccccc3O)c2)cc1 9.79%
COc1ccc(NS(=O)(=O)c2cccc(C(=O)NNC(=O)c3cccc(NC(C)=O)c3)c2)cc1 2.28%
CCc1ccc(N(C(=O)CNC(=O)c2ccco2)C(C(=O)NCC2CCCO2)c2ccccc2)cc1 (centres undefined) 6.06%
O=C(CCNC(=O)c1ccccc1Cl)Nc1nc(-c2ccccc2Cl)cs1 15.5%
NC(=O)c1ccc(-n2nnnc2SCc2ccccc2)cc1 -2.97%
COC(=O)c1ccccc1-c1ccc(C=O)o1 -12.2%
COC(=O)c1ccccc1-c1ccc(/C=N/NC(N)=O)o1 -4.17%
COc1cc(/C=C(\C#N)c2ccccn2)cc(OC)c1O 7.21%
COc1cc(C(=O)Oc2cccc(C=O)c2)cc(OC)c1OC 8.54%
CCc1ccc(OCc2nnc(SCc3ccc(C(=O)O)cc3)o2)cc1 -1.45%
O=C(O)c1ccc(CSc2nnc(COc3ccccc3)o2)cc1 -5.6%
